Source: PubChem BioAssay AID2314 (National Center for Advancing Translational Sciences (NCATS), 2010)
Hit rate of the full screen: of about 300,000 compounds, about 37,000 (12%) were called active. Only a selection was taken, and actives are over-represented in it overall. A number with no mark means an inactive call. No stated cut-off is given here; in the data, active means max response mostly above about 13% (no sharp cut-off); inactive means mostly below about 14%.

Experiment: Cycloheximide Counterscreen for Small Molecule Inhibitors of Shiga Toxin; further: read at 38.3 µM for the half of the compounds with a filed dose; 0% is about no effect
Settings: cell reporter, cycloheximide protein synthesis inhibition counterscreen; active compounds read high

Row | Structure (SMILES) | max response
1 | Cc1cc(Cl)c2oc(C(=O)N3CCC(O)(c4ccccc4)CC3)c(C)c2c1 | 4.04%
2 | CC(Sc1nc2c([nH]c3ccccc32)c(=O)n1C)c1ccccc1 (stereo unspecified) | -7.36%
3 | O=[N+]([O-])c1ccccc1SNc1ccccn1 | 0.9%
4 | O=C(Nc1ccc([N+](=O)[O-])cc1)OCCc1ccccn1 | 19% (active)
5 | COc1cccc(CC2(CO)CCCN(CC3=Cc4cc(OC)ccc4OC3)C2)c1 (stereo unspecified) | -0.657%
6 | Cn1sc(=O)c2cc(S(=O)(=O)NC3CC3)ccc21 | -2.97%
7 | CC1CC(NC(=O)/C(C#N)=C/c2ccc[nH]2)CC(C)(C)C1 (stereo unspecified) | 4.89%
8 | COCCCNCCOCCOc1ccc(Cl)cc1Br | -3.84%
9 | CCN(c1ccccc1)S(=O)(=O)c1cc2c(cc1C)n(C)c(=O)c(=O)n2C | 1.1%
10 | O=C(Cn1c(=S)nc2ccccn21)N1CCc2ccccc2C1 | 22.4% (active)
11 | Cc1cccc(CSc2nnc(Cn3c(=O)sc4ccccc43)n2C)c1 | -3.59%
12 | COc1ccc(CN2CCN(Cc3cn(C)nc3-c3ccccc3)CC2CCO)c(C)c1C (stereo unspecified) | 7.91%
13 | Cc1nn(CC(=O)Nc2ccc3c(c2)nc(CN2CCCCC2)n3C)c(=O)c2ccccc12 | 9.68%
14 | CN(C(=O)CC1C(=O)NCCN1Cc1ccc2ccccc2c1)C1CCOCC1 (stereo unspecified) | 0.547%
15 | COC(=O)c1cc(S(=O)(=O)N2CCC(C(N)=O)CC2)oc1C | -3.53%
16 | CCOC(=O)CNc1nc(Cl)nc(Nc2ccc(OC)cc2OC)n1 | -3.67%
17 | CCCCNC(=O)C1(O)c2ccccc2NC(=O)N1c1ccc(Cl)cc1 (stereo unspecified) | 7.78%
18 | Cc1c(C)c(C)c2[nH]c(=S)[nH]c2c1C | 0.294%
19 | O=C(O)c1cc(S(=O)(=O)N(Cc2ccccc2)c2ccccc2)ccc1Cl | -0.844%
20 | O=C(CN1CCSCC1)N/N=C/c1ccc(Cl)cc1 | 11.3%
21 | CC1CN(C(=S)Nc2ccccc2F)CC(C)O1 (stereo unspecified) | 1.94%

Row | Structure (SMILES) | max response
22 | CCOC(=O)c1sc(NC(=O)CSc2nc3c(c(=O)n2-c2ccccc2)SCC3)c(C(=O)OCC)c1C | -2.16%
23 | O=C1CC(Sc2ncn[nH]2)C(=O)N1c1ccccc1 (stereo unspecified) | -3.41%
24 | O=C1c2cccc3c([N+](=O)[O-])ccc(c23)C(=O)N1CC1CCCO1 (stereo unspecified) | 20%
25 | Cc1ccc(NNC(=O)c2cccs2)cc1Cl | 9.69%
26 | Cc1cccc(NC(=O)Nc2nnc(-c3ccccc3)o2)c1 | 2.04%
27 | COc1ccccc1CSc1nc2ccccc2[nH]1 | 41% (active)
28 | C/C(Cc1ccccc1)=N\NC(=O)CNC(=O)c1ccc2c(c1)OCCO2 | -2.54%
29 | COc1cc(OC)c(NC(=O)C2CCCN2C(=O)OCc2ccccc2)cc1Cl (stereo unspecified) | -2.36%
30 | COC(=O)CN1C(=O)C(C)(C)Oc2ccc(C(=O)Nc3cccc(OC)c3)cc21 | -5.75%
31 | Cc1cc(NC(=O)COC(=O)c2ccc(F)c(S(=O)(=O)N3CCOCC3)c2)no1 | -2.52%
32 | CC(N=Cc1nc(-c2ccccc2)oc1O)c1ccccc1 (stereo unspecified) | 35.7% (active)
33 | Cc1cc2c(C)nc(N/N=C/c3ccccc3)nc2o1 | 38% (active)
34 | Cc1sc2nc(SCCO)n(-c3ccccc3)c(=O)c2c1C | 1.18%
35 | CCc1ccc(N2CC(O)=C(c3nc4ccccc4c(=O)[nH]3)C2=N)cc1 | 4.62%
36 | CCOC(=O)c1cn(Cc2cccc(C)c2)nn1 | -0.759%
37 | COC(=O)c1cccc(C(=O)N2CCCC(Nc3ccc4c(c3)OCCO4)C2)c1 (stereo unspecified) | -1.68%
38 | NC(=O)C1CCN(CC(O)CSc2ccc(F)cc2)CC1 (stereo unspecified) | -5.01%
39 | Cc1cc(C(=O)NC2CCCc3c2cnn3-c2cccc(C)c2C)c(C)o1 (stereo unspecified) | 0.915%
40 | Cc1[nH]c(C)c(S(=O)(=O)N2CCC(C)CC2)c1C(=O)N1CCCC1 | -1.96%
41 | CCCC(=O)N1CCN(c2nnc(-c3ccc(C)cc3)c3ccccc23)CC1 | -7.1%
42 | COc1cc(CNc2ncn[nH]2)ccc1OCc1ccccc1C | 36.9% (active)

Row | Structure (SMILES) | max response
43 | COc1ccc(C(C(O)C(=O)c2c[nH]c3ccccc23)N2CCN(c3ccccc3)CC2)cc1 (stereo unspecified) | 11.6% (active)
44 | C=CCn1c(=O)c(C(=O)Nc2ncccc2O)c(O)c2ccccc21 | 0.679%
45 | COc1ccc(Cn2c(O)c(/C=C3/C=CC=N3)c(=O)[nH]c2=O)cc1 | 1.33%
46 | CCOC(=O)c1cc(C(=O)Nc2ccc(S(=O)(=O)Nc3ccc(OC)cc3)cc2)nn1C | 3.41%
47 | Cc1cccc(N(C(=O)Cc2cccs2)C(C(=O)NCc2ccco2)c2ccncc2)c1 (stereo unspecified) | 7.8%
48 | CC1(C)C(C=C(Cl)Cl)C1C(=O)N(Cc1ccc(Cl)cc1)C1CCS(=O)(=O)C1 (stereo unspecified) | 3.61%
49 | COc1ccc(N2CCN(C(=O)c3cccs3)CC2)cc1 | 20.7% (active)
50 | COc1cc(CCC(=O)OCC(=O)Nc2cccc(S(N)(=O)=O)c2)cc(OC)c1OC | -3.66%
51 | CCc1c(C)sc(NC(=O)c2cccs2)c1C(N)=O | 63.8% (active)
52 | C=CCNC(=O)c1sc(SC)cc1-c1ccc(Cl)cc1 | -0.634%
53 | O=C(Nc1nc2c(F)cc(F)cc2s1)C1COc2ccccc2O1 (stereo unspecified) | 24.7% (active)
54 | Cc1ccc(C(=O)Oc2ccc(C(=S)N3CCOCC3)cc2)cc1 | -3.19%
55 | CC(=O)Nc1ccc(CN2CCC(Oc3ccc(C(=O)N4CCCC4)cc3)CC2)cc1 | -0.693%
56 | COc1cccc(C2SCC(=O)N2c2cccc(C)c2)c1OC (stereo unspecified) | -0.463%
57 | O=C(c1ccc2c(c1)OCO2)N1CCOCC1 | -3.42%
58 | Cc1cc(C)cc(Oc2nc3c(C)cccn3c(=O)c2/C=C(\C#N)C(=O)NC2CCS(=O)(=O)C2)c1 (stereo unspecified) | -2.61%
59 | CC(C)/C=N/NC(=O)c1cc(Br)ccc1O | 9.21%
60 | COc1c(Cl)cc(C(=O)Nc2ccc(Cl)cn2)cc1Cl | 11.7%
61 | CC1=C(C(=O)OC2CCCCC2)C(c2cccnc2)n2ncnc2N1 (stereo unspecified) | -3.65%
